Screening results as filed in PubChem.
SF1 inhibitor = blocks the human nuclear receptor SF-1; Q13285; CHO-K1 Gal4-SF-1 LBD luciferase reporter; inhibition, % at 10 µM; 65,000 compounds, 0.55% hits; AID 525;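 active = inhibition above the mean inhibition of all tested compounds plus 3 SD, cut at about 48% in these data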
Target sequence (Q13285 whole entry, looked up, the tested form may be a part): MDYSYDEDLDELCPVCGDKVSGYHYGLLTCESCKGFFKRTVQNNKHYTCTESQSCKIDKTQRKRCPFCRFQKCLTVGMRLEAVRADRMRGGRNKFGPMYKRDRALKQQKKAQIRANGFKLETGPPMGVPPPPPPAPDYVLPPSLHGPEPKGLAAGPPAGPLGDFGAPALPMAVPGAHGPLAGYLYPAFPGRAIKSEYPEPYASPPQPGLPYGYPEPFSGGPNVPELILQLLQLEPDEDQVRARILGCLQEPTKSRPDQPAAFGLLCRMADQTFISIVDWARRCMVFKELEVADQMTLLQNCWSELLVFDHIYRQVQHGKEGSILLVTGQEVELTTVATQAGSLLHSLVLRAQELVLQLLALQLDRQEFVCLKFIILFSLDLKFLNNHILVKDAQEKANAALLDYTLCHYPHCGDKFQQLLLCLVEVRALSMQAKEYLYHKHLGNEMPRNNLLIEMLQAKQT
A number is an active result; . = inactive. The full list was thinned out, with hits kept by preference.

SMILES	SF1 inhibitor
CCC(C)(C)n1nnnc1C(c1cccc(C#N)c1)N1CCN(c2cccc(C)c2C)CC1 (configuration not stated)	.
Cc1ccnc(NC(=O)CCCOc2cc(=O)n(C)c3ccccc23)c1	59.0
O=C(CS(=O)(=O)c1ccccc1)c1ccc2c(c1)OCCO2	.
CS(=O)c1nc(-c2ccc(Br)cc2)cc(-c2ccccc2)c1C#N (configuration not stated)	61.1
CCN(CC)c1ccc(C=N/C(C#N)=C(\N)C#N)cc1	.
C/C=C/c1ccc(OC)c(OC(C)=O)c1	.
CC(C(=O)NC1CCCC1)N(Cc1ccc2c(c1)OCO2)C(=O)c1snc(C(N)=O)c1N (configuration not stated)	.
COc1ccc(OC)c(-n2nnnc2SCC(=O)Nc2ccc(C(=O)N3CCCCC3)cc2)c1	.
Cc1nc2ccc3nc(NC(=O)c4ccc(S(=O)(=O)N5CCOCC5)cc4)sc3c2s1	.
O=C(c1ccc(C23CC4CC(CC(C4)C2)C3)o1)N1CCOCC1	.
Cc1oc2cc3c(C(=O)OCCN(C)C)c(C)oc3cc2c1C(=O)OCCN(C)C	79.4
Cn1c(-c2ccccc2)cc2c3no[n+]([O-])c3ccc21	73
CC(=O)NCCc1nc2ccccc2n1Cc1ccccc1	.
COc1ccc(S(=O)(=O)N(C)CC(=O)NC2CC2)cc1	.
Cn1ccc(C(=O)OCC(=O)c2ccccc2)n1	.
O=C(OC(C(=O)NCc1ccc2c(c1)OCO2)c1ccc(Cl)cc1)c1ccco1 (configuration not stated)	.
Cc1ccc2occ(C(c3nnnn3Cc3ccccc3)N3CCOCC3)c(=O)c2c1 (configuration not stated)	.
Cc1ccc(N2C(=O)c3ccccc3C2O)nc1 (configuration not stated)	56
O=C(CSc1nnnn1C1CCCC1)Nc1cccc(NC(=O)c2ccco2)c1	.
Cc1ccsc1C(=O)OCC(=O)Nc1sccc1C(N)=O	.
CCc1ccc(-c2ccc(C(=O)O)cc2)nc1	.
O=C1c2ccccc2C(=O)C1c1ccc2ccccc2n1	72.1
CCOC(=O)C1CCCN(C(=O)CCCOc2cc(=O)n(C)c3ccccc23)C1 (configuration not stated)	.
Oc1ccc(N2CCN(c3ncnc4sc5c(c34)CCC5)CC2)cc1	50
Cc1cc(C)n2cc(CSc3nnnn3C)nc2n1	.
SMILES	SF1 inhibitor
COc1cccc(N2CCN(c3ncnc4c3[nH]c3ccc(F)cc34)CC2C)c1 (configuration not stated)	96
CCOC(=O)c1[nH]c(C)c(C(=O)Nc2ccccc2F)c1C	.
COc1ccc(/C=N\n2nnc3ccccc32)cc1	70
c1ccc2c(-c3nc(-c4ccncc4)no3)cccc2c1	.
Cc1ccc(S(=O)(=O)N(Cc2nccn2C)C(C)C)cc1	.
COc1ccc(Cn2c(C3CC3)nc3ccc(NC(=O)c4ccco4)cc3c2=O)cc1	.
CC(=O)C1=C(O)C(=O)N(CCc2c[nH]c3ccccc23)C1c1ccco1 (configuration not stated)	.
c1ccc(-c2nc(N3CCCCCC3)c3ccccc3n2)nc1	86.4
COc1ccc(NC(=O)Nc2cccc(C)n2)cc1	.
O=C(/C=C\Nc1ccccn1)c1ccc(Cl)cc1	64.1
O=C(NCC1CCCO1)c1cccc(-n2cnnn2)c1 (configuration not stated)	.
Cc1c(S(=O)(=O)Nc2cc(Cl)ccc2Cl)c(=O)n(C)c(=O)n1C	.
CCc1ccc(-c2nnn(CCC(=O)OC)n2)cc1	52
Cc1ccc(Cl)cc1N1CCN(Cc2nc3c(c(=O)[nH]c(=O)n3C)n2Cc2ccccc2F)CC1	.
COc1ccc(S(=O)(=O)N(CC(=O)N2CCN(C)CC2)c2ccc(C)cc2)cc1OC	.
O=C1c2ccccc2C(O)N1c1ccc(Cl)cc1 (configuration not stated)	.
CC1N/C(=C\C(=O)c2ccccc2)N(O)C1(C)C (configuration not stated)	.
CNS(=O)(=O)c1cccc(C(=O)OCC(=O)Nc2ccccc2OC(F)F)c1	.
CCN(C)c1ccc(/C=N\n2nnnc2N)cc1	.
COc1cc(C2NC(=O)NC(O)(C(F)(F)F)C2C(C)=O)cc(OC)c1OC (configuration not stated)	.
COCCN(C(=O)Nc1ccccc1)c1ccccc1C	.
O=C(CSc1nnnn1C1CC2CCC1C2)Nc1ccnc2ccccc12 (configuration not stated)	75.9
O=S(=O)(c1ccccc1)c1cccc(S(=O)(=O)N2CCCCC2)c1	.
O=S(=O)(C/C(=C/CO)S(=O)(=O)c1ccccc1)c1ccccc1	96
[O-][N+]1=c2ccc(Nc3ccccc3)cc2=NC12CCCCC2	61.8
SMILES	SF1 inhibitor
CCOC(=O)c1cc(-c2ccco2)nc2c1c(C)nn2-c1ccccc1	.
c1ccc(N2CCN(c3ncnc4sc5c(c34)CCC5)CC2)cc1	.
COc1ccc(-c2ccc(-c3nnn(CC(C)=O)n3)cc2)cc1	.
CN(C)c1nc(Oc2ccc(N)cc2)nc(N(C)C)n1	.
CCOC(=O)c1c(C)nc(-c2ccccc2)nc1N	.
CCn1c(CNc2cccc(Cl)c2)nnc1SCc1ccccc1	.
COc1ccc(Cl)c(Cn2c(NCC(C)O)nc3c2c(=O)n(C)c(=O)n3C)c1 (configuration not stated)	.
c1ccc2c(c1)oc1c(Nc3ccc(CN4CCOCC4)cc3)ncnc12	.
CCOC(=O)c1cnc(-n2nc(C)cc2C)nc1NCc1ccc2c(c1)OCO2	.
O=C(Oc1ccc2c(c1)OCO2)c1cc2c(s1)CCC2	.
O=c1c(-c2ccc(F)cc2)coc2c3c(ccc12)OCCO3	.
CCC(Sc1ccccn1)C(=O)Nc1nnc(C)s1 (configuration not stated)	.
COC(=O)c1cc(Br)c(=O)n(Cc2ccc3c(c2)OCO3)c1	.
O[C@@H]1C2CCCC1[C@]1(O)CCCCC1C2 (some centres not stated)	.
C=CCNC(=O)C1CCN(c2nc(C)cc(-c3ccccc3)n2)CC1	.
CC(C)(C)c1cc(CN2CCCC(O)C2)c(O)c(C(C)(C)C)c1 (configuration not stated)	.
COC(=O)Sc1nnc(-c2ccc(Br)cc2)o1	.
CC(=O)N1CCN(c2ccc(Oc3nc(-c4ccccc4)nc4ccccc34)cc2)CC1	.
CCOC(=O)N1CCC(NC(=O)C2CCCN(S(=O)(=O)c3cccnc3)C2)CC1 (configuration not stated)	.
Cc1ccc2cc(CN(C(=O)c3ccncc3)C(C)C)c(=O)[nH]c2c1	.
Cc1nc(CSc2nnc(C)s2)cs1	.
CCOc1ccc(-c2cc(CCCC(=O)Nc3cc(OC)ccc3OC)no2)cc1	57
COc1ccccc1-c1nnc(Nc2nc3c(OC)cccc3s2)o1	67
O=C(NC1CCCCC1)c1ccc(S(=O)(=O)N2CCCCC2)cc1	.
Nc1ccc(-c2ccc(N)cc2C(F)(F)F)c(C(F)(F)F)c1	.
SMILES	SF1 inhibitor
CCOC(=O)N1CCC(C(=O)Nc2ccc(OCC)cc2)CC1	.
CCOC(=O)Cc1cn2c(=O)cc(CSCC(=O)Nc3ccc(C)c(C)c3)nc2s1	.
COc1cccc(-c2nc(-c3ccc(NC(=O)c4cccnc4)cc3)no2)c1	.
COc1cccc(C(=O)Cn2c(Br)nc3c2c(=O)n(C)c(=O)n3C)c1	.
Cc1nc2ccccn2c1P(=Nc1ccccc1)(N(C)C)N(C)C	.
c1ccc(-c2nnc(-c3ccccn3)nn2)nc1	.
c1cn(CC2(Cn3ccnc3)COC2)cn1	.
O=S(=O)(c1ccc2c(c1)C(=NO)c1cc(S(=O)(=O)N3CCCCC3)ccc1-2)N1CCCCC1	96
CCc1cc2c(=O)c(-c3nc4ccccc4[nH]3)coc2c(CN2CCCC(C)C2)c1O (configuration not stated)	.
